Laboratory results taken from PubChem BioAssay (NCATS).
“And” between values parts separate entries of the source, which are not always exact repeats. Identical values can stand only once. Records with an inconclusive call do not appear. The source made the active and inactive calls. Unless noted, calls come from the whole dose curve; as a rule, active = well fitted curve in the direction sought with a large enough effect; inconclusive = small, poorly fitted or top-dose-only effect, or another doubt; inactive = no such curve, though single readings can be large; an effect the other way counts as inactive or inconclusive.

Legend:
[1] = target: Cytochrome P450 1A2 (Homo sapiens) (UniProt P05177); test: p450-cyp1a2 (AID 410; calls by dose curve; note: potency is the fitted concentration of half-maximal effect;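 for activity change, negative = inhibition: -100% = full effect of reference inhibitor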)
Chain of Cytochrome P450 1A2 (Homo sapiens) (P05177 whole entry, looked up): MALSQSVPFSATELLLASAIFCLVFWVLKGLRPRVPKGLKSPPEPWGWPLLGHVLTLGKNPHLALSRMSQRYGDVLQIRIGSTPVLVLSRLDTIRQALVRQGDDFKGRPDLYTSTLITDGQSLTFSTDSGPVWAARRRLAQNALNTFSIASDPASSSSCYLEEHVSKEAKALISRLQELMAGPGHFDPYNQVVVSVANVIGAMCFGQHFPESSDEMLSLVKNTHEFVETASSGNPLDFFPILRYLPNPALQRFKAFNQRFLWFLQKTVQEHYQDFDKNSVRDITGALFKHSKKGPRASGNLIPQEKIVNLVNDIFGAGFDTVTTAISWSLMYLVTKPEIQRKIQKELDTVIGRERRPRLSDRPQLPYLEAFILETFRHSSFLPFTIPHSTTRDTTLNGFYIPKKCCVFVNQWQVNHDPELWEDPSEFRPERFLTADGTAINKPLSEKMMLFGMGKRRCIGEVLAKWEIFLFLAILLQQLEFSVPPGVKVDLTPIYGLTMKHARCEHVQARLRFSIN
Procedure, shortened: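 Luminescent demethylation readout: Luciferin-ME (100uM, equal to Km) turned over by 20nM CYP1A2 for 60 min at room temperature after NADPH regeneration addition, following 10 min compound preincubation. Normalization used 57 uM furafylline as full inhibition.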

[2] = target: Glucocorticoid receptor (Homo sapiens) (UniProt P04150); test: GR-GFP Redistribution (AID 450;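 active = compounds whose dose series gives a full or clear partial fitted curve of increased nuclear translocation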; note: potency is the fitted concentration of half-maximal effect); details: U2OS GR-GFP nuclear translocation, laser cytometry, 2 h
Chain of Glucocorticoid receptor (Homo sapiens) (P04150 whole entry, looked up, the tested form may be a part): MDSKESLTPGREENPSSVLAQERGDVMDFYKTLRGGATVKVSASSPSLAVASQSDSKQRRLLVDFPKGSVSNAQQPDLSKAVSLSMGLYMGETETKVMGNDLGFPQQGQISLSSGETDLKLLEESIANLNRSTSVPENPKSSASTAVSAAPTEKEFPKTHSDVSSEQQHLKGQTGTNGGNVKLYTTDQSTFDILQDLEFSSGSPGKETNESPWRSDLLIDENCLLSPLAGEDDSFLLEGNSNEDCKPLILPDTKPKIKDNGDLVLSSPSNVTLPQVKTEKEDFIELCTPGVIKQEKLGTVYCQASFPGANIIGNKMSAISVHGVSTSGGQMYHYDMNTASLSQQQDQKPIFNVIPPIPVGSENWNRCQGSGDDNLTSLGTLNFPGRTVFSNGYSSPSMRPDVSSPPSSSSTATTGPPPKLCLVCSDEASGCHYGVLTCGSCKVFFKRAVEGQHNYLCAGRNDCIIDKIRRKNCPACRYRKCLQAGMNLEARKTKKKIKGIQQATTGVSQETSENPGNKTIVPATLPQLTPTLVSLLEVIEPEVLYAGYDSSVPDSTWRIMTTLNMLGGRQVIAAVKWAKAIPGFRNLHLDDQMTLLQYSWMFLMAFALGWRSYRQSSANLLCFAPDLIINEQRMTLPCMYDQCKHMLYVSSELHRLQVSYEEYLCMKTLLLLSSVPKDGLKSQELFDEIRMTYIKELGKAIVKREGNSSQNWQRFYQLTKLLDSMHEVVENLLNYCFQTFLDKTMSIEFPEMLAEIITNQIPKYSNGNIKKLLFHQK

[3] = target: Glucocorticoid receptor (Homo sapiens) (UniProt P04150); test: GR-EFC Redistribution (AID 451; calls by dose curve; note: potency is the fitted concentration of half-maximal effect); details: CHO-K1 GR-EFC translocation, beta-gal luminescence, 2 h
Procedure, shortened: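 CHO-K1 cells expressing nuclear EA and GR-ED fragments of b-gal; compounds titrated up to 46 uM final, 2 h at 37 C. GR nuclear translocation read as complemented b-gal luminescence after 1 h RT detection.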

[4] = target: Mitogen-activated protein kinase 10 (Mus musculus) (UniProt Q61831); test: JNK3 AlphaScreen Assay (AID 530; active = well fitted curve in either direction with a large enough effect, not every such curve was filed as active;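 note: kinase came from lysate of stimulated human HepG2 cells; signal reports phosphorylation of biotinylated GST-cJun 1-79 at Ser73 with 10 µM ATP; % is set by controls: 0 for no effect and ±100 for the full control effect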)
Procedure, shortened: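 Activity was read by AlphaScreen after JNK3-containing HepG2 lysate (cytokine pre-activated) phosphorylated biotinylated GST-cJun with 10 uM ATP at room temperature. Phospho-Ser73 cJun antibody with Protein-A acceptor beads provided detection.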

[5] = target: 3',5'-cyclic-AMP phosphodiesterase 4B (Homo sapiens) (UniProt Q07343); test: qHTS Assay for Inhibitors of PDE-IV (AID 607; active = well fitted activation curve with a large enough effect in the main read-out, with a control signal flat, not every such curve was filed as active; note: % of control where 0% means no effect)
Chain of 3',5'-cyclic-AMP phosphodiesterase 4B (Homo sapiens) (Q07343 whole entry, looked up): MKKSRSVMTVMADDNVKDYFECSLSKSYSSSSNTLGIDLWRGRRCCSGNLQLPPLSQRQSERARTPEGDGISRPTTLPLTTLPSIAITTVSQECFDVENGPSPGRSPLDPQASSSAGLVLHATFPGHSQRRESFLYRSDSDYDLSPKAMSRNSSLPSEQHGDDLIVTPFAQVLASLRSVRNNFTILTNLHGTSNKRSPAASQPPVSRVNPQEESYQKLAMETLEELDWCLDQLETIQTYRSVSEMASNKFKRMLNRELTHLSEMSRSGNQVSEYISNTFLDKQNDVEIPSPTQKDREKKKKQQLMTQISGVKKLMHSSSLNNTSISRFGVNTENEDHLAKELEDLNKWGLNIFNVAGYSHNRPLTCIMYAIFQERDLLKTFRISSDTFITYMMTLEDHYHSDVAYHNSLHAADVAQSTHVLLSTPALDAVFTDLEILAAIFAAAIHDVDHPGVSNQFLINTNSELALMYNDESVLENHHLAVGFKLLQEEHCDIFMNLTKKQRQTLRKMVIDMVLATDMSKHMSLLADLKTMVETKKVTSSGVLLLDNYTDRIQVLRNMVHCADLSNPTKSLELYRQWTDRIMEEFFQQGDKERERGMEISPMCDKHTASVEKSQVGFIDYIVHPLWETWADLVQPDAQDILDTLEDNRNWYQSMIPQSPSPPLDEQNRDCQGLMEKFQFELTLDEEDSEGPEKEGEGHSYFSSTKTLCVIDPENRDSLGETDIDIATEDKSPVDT
Procedure, shortened: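 ACTOne HEK293 cells carry a modified cAMP-gated CNG channel and express endogenous PDE4; plated 1000 cells/well, compounds up to 22.9 uM final. Membrane-potential dye fluorescence (ex 535/em 590) was read; parental cells received 10 uM forskolin + 100 uM RO 20-1724.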

[6] = target: Cytochrome P450 2D6 (Homo sapiens) (UniProt P10635); test: qHTS Assay for Inhibitors and Substrates of Cytochrome P450 2D6 (AID 891); note: nearly all actives have a fitted effect of over 60% in size; note: potency is the fitted concentration of half-maximal effect;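 for activity change, negative = inhibition: luciferin methyl ether substrate demethylated by CYP2D6 with NADPH regeneration; % is set by controls: 0 for no effect and ±100 for the full control effect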
Chain of Cytochrome P450 2D6 (Homo sapiens) (P10635 whole entry, looked up): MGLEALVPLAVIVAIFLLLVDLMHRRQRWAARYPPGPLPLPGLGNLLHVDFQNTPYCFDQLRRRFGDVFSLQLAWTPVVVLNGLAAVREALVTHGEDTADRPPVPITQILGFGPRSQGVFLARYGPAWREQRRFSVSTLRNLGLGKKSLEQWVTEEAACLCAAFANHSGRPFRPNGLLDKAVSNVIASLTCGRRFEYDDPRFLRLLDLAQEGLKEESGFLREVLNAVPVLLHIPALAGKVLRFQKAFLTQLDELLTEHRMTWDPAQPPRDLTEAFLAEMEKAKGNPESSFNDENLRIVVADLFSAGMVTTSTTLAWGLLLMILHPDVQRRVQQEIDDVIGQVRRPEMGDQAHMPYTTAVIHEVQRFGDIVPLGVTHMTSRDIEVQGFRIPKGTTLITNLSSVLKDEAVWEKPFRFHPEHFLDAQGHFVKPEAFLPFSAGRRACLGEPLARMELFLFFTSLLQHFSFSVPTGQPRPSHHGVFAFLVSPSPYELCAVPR
Procedure, shortened: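 Luminescent read-out of luciferin formed by 5 nM human CYP2D6 demethylating 30 uM Luciferin-ME EGE (Km level) over 60 min at room temperature after NADPH regeneration addition. Data normalized to full inhibition by 1.43 uM quinidine.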

[7] = target: Cytochrome P450 2C19 (Homo sapiens) (UniProt P33261); test: qHTS Assay for Inhibitors and Substrates of Cytochrome P450 2C19 (AID 899); note: nearly all actives have a fitted effect of over 60% in size; note: potency is the fitted concentration of half-maximal effect
Chain of Cytochrome P450 2C19 (Homo sapiens) (P33261 whole entry, looked up): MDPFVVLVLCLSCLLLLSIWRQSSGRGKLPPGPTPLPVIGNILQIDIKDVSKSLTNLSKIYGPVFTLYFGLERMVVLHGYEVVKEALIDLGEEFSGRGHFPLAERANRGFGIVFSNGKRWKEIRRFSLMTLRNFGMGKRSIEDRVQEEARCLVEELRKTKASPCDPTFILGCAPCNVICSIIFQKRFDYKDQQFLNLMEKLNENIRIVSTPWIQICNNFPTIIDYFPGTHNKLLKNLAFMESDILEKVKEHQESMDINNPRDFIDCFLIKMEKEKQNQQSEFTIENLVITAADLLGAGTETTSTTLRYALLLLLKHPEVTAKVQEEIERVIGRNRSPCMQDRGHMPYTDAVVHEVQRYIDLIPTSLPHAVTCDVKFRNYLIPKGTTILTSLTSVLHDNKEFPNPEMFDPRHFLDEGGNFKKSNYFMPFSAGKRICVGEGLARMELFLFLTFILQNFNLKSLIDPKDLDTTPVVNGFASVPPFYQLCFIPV
Procedure, shortened: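 Luminescent read-out of luciferin formed from Luciferin-H EGE (10uM, equal to KM). Enzyme 5nM in 50mM KPO4; compound added, 10 min at 37C, then NADPH regenerating system for 60 min at 37C. Full inhibition defined by 57uM ketoconazole.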

[8] = qHTS Assay for Lipid Storage Modulators (AID 1519; calls by dose curve; for activity change, negative = inhibition: % is set by controls: 0 for no effect and ±100 for the full control effect); details: Drosophila S3 cells, BODIPY lipid droplet/cell ratio, laser cytometry, cells loaded with oleic acid; for activity change, negative = inhibition: at 57.5 µM (top of the series)
Procedure, shortened: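 Cells seeded at 5,000 per well were treated with compounds over a concentration series and loaded with oleic acid (400 uM, as added). Lipid droplet fluorescence (488 nm excitation, 500-530 nm channel) was read by laser-scanning cytometry and normalized to 20 uM Triacsin C.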

[9] = target: DNA dC->dU-editing enzyme APOBEC-3G (Homo sapiens) (UniProt Q9HC16); test: qHTS for inhibitors of Vif-A3G interactions: Validation (AID 588379); note: 0% is about no effect
Chain of DNA dC->dU-editing enzyme APOBEC-3G (Homo sapiens) (Q9HC16 whole entry, looked up): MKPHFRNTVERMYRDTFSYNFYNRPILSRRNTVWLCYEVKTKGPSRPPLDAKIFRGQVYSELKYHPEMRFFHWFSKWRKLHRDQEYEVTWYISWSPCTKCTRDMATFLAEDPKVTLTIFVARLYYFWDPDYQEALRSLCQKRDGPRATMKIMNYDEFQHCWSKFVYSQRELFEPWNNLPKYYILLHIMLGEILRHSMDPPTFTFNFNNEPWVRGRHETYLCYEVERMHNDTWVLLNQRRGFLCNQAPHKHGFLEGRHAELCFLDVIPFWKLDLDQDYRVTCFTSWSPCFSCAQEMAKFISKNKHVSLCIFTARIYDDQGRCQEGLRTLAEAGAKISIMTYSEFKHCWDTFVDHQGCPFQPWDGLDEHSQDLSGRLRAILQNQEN
Procedure, shortened: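 Yellow fluorescence (Ex 488, Em 500-530) of Vif-coexpressing HeLa A3G-eYFP cells, scanned by Acumen cytometer, reports blocked A3G degradation. Cells plated at 700/well overnight at 37 deg C before compound addition, then a further overnight compound incubation at 37 deg C.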

[10] = tested on: Zika virus NS2B-NS3 protease; test: Primary screen GU AMC qHTS for Zika virus inhibitors (AID 1347154); note: nearly all actives have a fitted effect of over 70% in size; note: potency is the fitted concentration of half-maximal effect;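 for activity change, negative = inhibition: 0% = no-inhibitor control and -100% = no-enzyme control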
Procedure, shortened: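 Unlinked Zika NS2B hydrophilic domain–NS3 protease complex at 25 nM in 10 mM Tris-HCl pH 8.0, 0.01% Tween 20, with an AMC peptide substrate. Fluorescence change (340/450 nm) over 15 min at room temperature, normalized to controls, fitted to 4-parameter Hill.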

[11] = Primary qHTS for small molecule stabilizers of the endoplasmic reticulum resident proteome: Secreted ER Calcium Modulated Protein (SERCaMP) assay (AID 1508630); note: potency is the fitted concentration of half-maximal effect; for activity change, negative = inhibition: % is set by controls: 0 for no effect and ±100 for the full control effect
Procedure, shortened: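 The SH-SY5Y reporter protocol was run at 3 concentrations up to 38.3 uM (primary) or 11 concentrations (follow-up): 16 h compound, 100 nM thapsigargin for 4 h, then extracellular luciferase luminescence.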

[12] = target: Ubiquitin carboxyl-terminal hydrolase 1 (Homo sapiens) (UniProt O94782); test: Inhibitors of USP1/UAF1: Pilot qHTS (AID 504865);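 note: rhodamine fluorescence freed from ubiquitin-rhodamine substrate followed over time; top concentration of the series differs between compounds; % is set by controls: 0 for no effect and ±100 for the full control effect; nearly all actives have a fitted effect of over 35% in size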
Chain of Ubiquitin carboxyl-terminal hydrolase 1 (Homo sapiens) (O94782 whole entry, looked up): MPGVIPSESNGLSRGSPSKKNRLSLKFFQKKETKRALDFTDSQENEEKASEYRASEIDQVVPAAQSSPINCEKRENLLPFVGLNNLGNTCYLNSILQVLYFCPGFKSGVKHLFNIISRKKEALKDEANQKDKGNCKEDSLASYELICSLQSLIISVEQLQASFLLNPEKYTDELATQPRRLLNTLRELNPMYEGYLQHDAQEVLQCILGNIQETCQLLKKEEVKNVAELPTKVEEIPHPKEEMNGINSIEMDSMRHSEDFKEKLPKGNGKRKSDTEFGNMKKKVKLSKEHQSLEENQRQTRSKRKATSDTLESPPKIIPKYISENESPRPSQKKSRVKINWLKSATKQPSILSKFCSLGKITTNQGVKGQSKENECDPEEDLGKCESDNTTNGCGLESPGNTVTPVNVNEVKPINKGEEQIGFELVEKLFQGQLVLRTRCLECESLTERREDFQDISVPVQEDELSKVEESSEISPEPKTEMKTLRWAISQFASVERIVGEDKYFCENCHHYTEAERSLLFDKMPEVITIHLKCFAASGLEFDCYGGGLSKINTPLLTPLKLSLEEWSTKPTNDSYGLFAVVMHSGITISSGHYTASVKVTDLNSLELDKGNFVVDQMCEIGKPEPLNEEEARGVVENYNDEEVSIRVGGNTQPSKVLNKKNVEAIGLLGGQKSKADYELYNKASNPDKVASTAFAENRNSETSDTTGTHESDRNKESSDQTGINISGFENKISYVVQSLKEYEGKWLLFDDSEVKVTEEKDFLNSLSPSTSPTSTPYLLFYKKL
Procedure, shortened: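 USP1/UAF1 complex at 1 nM preincubated 15 min at room temperature with compound, then Ub-Rho substrate added at 150 nM final. Fluorescence (480/540 nm) read kinetically in 50 mM HEPES pH 7.8, 0.5 mM EDTA, 1 mM TCEP, 0.1 mg/ml BSA, 0.01% Tween-20.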

[13] = target: Cytochrome P450 3A4 (Homo sapiens) (UniProt P08684); test: qHTS Assay for Activators of Cytochrome P450 3A4 (AID 885); note: nearly all actives have a fitted effect of over 65% in size; note: potency is the fitted concentration of half-maximal effect
Chain of Cytochrome P450 3A4 (Homo sapiens) (P08684 whole entry, looked up): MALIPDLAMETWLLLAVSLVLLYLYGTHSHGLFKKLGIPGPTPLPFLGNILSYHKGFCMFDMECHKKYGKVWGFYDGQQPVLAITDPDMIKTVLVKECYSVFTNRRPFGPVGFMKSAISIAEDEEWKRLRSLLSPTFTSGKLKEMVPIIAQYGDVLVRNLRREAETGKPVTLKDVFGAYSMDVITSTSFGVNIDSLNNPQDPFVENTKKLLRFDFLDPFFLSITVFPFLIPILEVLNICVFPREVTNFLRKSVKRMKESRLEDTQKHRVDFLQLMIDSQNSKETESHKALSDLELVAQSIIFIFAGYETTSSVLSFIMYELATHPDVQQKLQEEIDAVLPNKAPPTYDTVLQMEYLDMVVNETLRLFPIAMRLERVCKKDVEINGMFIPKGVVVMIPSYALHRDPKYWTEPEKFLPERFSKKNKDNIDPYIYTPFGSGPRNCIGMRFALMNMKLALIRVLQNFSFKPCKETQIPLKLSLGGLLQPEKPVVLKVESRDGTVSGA
Procedure, shortened: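 CYP3A4 activity: Luciferin-PPXE O-dealkylation, 25uM substrate, 200mM KPO4, RT throughout. Read-out is luciferase luminescence; higher values reflect activation.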

[14] = measured here: cell count channel max response
[15] = measured here: lipid channel max response

N[C@@H](C(=O)O)c1ccc(C(=O)O)c(C(=O)O)c1
inactive: Potency [1] | Potency [2] > 46 µM | Potency [3] > 46 µM | Potency [4] | Potency [5] | activity change, negative = inhibition [8] 1.89% and 0.925% and 9.39% | Potency [9] | Potency [10] | Potency [11]
active: Potency [6] 7.94 µM | Potency [7] 316 nM and 3.16 µM
-4.21% and -1.65% and 13.2%: max response [8, 14]
-0.754% and -2.49% and 18.8%: max response [8, 15]

NC1(C(=O)O)C[C@H](C(=O)O)[C@H](C(=O)O)C1 (some centres not stated)
12.8%: max response [8, 14]
inactive: Potency [1] | Potency [2] > 46 µM | Potency [3] > 46 µM | Potency [4] | Potency [5] | activity change, negative = inhibition [8] 1.98% | Potency [9] | Potency [10] | Potency [11]
14.8%: max response [8, 15]
active: Potency [7] 398 nM

CSc1nc(N)c2ncn([C@H]3O[C@H](COP(=O)(O)OP(=O)(O)O)[C@@H](O)[C@@H]3O)c2n1
26.1%: max response [8, 15]
inactive: Potency [2] > 46 µM | Potency [3] > 46 µM | Potency [4] | activity change, negative = inhibition [8] 8.63% | Potency [12] | Potency [9] | Potency [10] | Potency [11]
13.1%: max response [8, 14]

CC(=O)O[C@H]1C[C@H]2CC[C@@H]3[C@H]4C[C@@H]([N+]5(C)CCCCC5)[C@@H](OC(C)=O)[C@]4(C)CC[C@@H]3[C@@]2(C)C[C@@H]1[N+]1(C)CCCCC1
-24.4%: max response [8, 15]
inactive: Potency [2] > 46 µM | Potency [3] > 46 µM | Potency [4] | Potency [5] | activity change, negative = inhibition [8] -5.08% | Potency [9] | Potency [10] | Potency [11]
-19.7%: max response [8, 14]

C[C@](N)(COP(=O)(O)O)C(=O)O
inactive: Potency [2] > 46 µM | Potency [3] > 46 µM | Potency [4] | activity change, negative = inhibition [8] 4.7% | Potency [12] | Potency [9] | Potency [10]
21.4%: max response [8, 15]
16.3%: max response [8, 14]
active: Potency [11] 31.6 µM

O[C@@H](c1ccccc1)C1CCN(CCc2ccccc2)CC1
10.3%: max response [8, 15]
active: Potency [13] 15.8 µM
5.72%: max response [8, 14]
inactive: Potency [2] > 46 µM | Potency [3] > 46 µM | Potency [4] | activity change, negative = inhibition [8] 3% | Potency [9] | Potency [10] | Potency [11]

N[C@@H](CCCP(=O)(O)O)C(=O)O
inactive: Potency [2] > 46 µM | Potency [3] > 46 µM | Potency [4] | Potency [5] | activity change, negative = inhibition [8] -1.39% | Potency [9] | Potency [10] | Potency [11]
17.3%: max response [8, 15]
15.6%: max response [8, 14]

O=C(O)CCC/C=C\C[C@@H]1CO[C@H](C(F)(F)F)O[C@@H]1c1ccccc1O
inactive: Potency [2] > 46 µM | Potency [3] > 46 µM | Potency [4] | Potency [13] | activity change, negative = inhibition [8] 0.11% | Potency [12] | Potency [9] | Potency [10] | Potency [11]
-8.44%: max response [8, 15]
-8.58%: max response [8, 14]

O=C(O)COc1ccc(OCCNC[C@@H](O)COc2ccccc2)cc1
8.13%: max response [8, 14]
11.4%: max response [8, 15]
active: Potency [1] 39.8 µM
inactive: Potency [2] > 46 µM | activity change, negative = inhibition [8] 3.49% | Potency [12] | Potency [9] | Potency [10] | Potency [11]

C[C@H](NC[C@H](O)CP(=O)(O)Cc1ccccc1)c1ccc(Cl)c(Cl)c1
active: Potency [6] 0.0501 µM
0.952%: max response [8, 14]
5.21%: max response [8, 15]
inactive: Potency [1] | Potency [2] > 46 µM | Potency [4] | Potency [5] | activity change, negative = inhibition [8] 2.58% | Potency [12] | Potency [9] | Potency [10] | Potency [11]

CCCN=C(N)NCCC[C@H](N)C(=O)O
inactive: Potency [2] > 46 µM | Potency [3] > 46 µM | Potency [4] | activity change, negative = inhibition [8] -1.86% | Potency [12] | Potency [9] | Potency [10] | Potency [11]
-20.5%: max response [8, 15]
-18.5%: max response [8, 14]
active: Potency [6] 7.94 µM | Potency [7] 2000 nM

C[C@@](N)(C(=O)O)c1ccc(S(=O)(=O)O)cc1
inactive: Potency [1] | Potency [2] > 46 µM | Potency [5] | activity change, negative = inhibition [8] -0.133% | Potency [12] | Potency [9] | Potency [10] | Potency [11]
13.8%: max response [8, 15]
9.59%: max response [8, 14]

Cc1cc(C(=O)O)ccc1[C@H](N)C(=O)O
9.03%: max response [8, 15]
inactive: Potency [2] > 46 µM | Potency [4] | activity change, negative = inhibition [8] 1.88% | Potency [12] | Potency [9] | Potency [10] | Potency [11]
7.87%: max response [8, 14]

O=C1C(c2ccccn2)=[N+]([O-])c2ccccc21
active: Potency [1] 0.158 µM
22.9%: max response [8, 15]
20%: max response [8, 14]
inactive: Potency [2] > 46 µM | Potency [4] | Potency [5] | activity change, negative = inhibition [8] 3.2% | Potency [9] | Potency [10] | Potency [11]

CSc1nc(N)c2ncn([C@H]3O[C@H](COP(=O)(O)OP(=O)(O)OP(=O)(O)O)[C@@H](O)[C@@H]3O)c2n1
-2.91%: max response [8, 14]
1.82%: max response [8, 15]
inactive: Potency [2] > 46 µM | Potency [3] > 46 µM | Potency [4] | Potency [5] | Potency [6] | Potency [7] | activity change, negative = inhibition [8] 4.02% | Potency [9] | Potency [10] | Potency [11]

NC(=O)C[C@H](NC(=O)Cc1ccc(O)cc1O)C(=O)O
-23.7%: max response [8, 14]
-24%: max response [8, 15]
inactive: Potency [1] | Potency [2] > 46 µM | Potency [3] > 46 µM | Potency [4] | Potency [5] | activity change, negative = inhibition [8] -1.96% | Potency [9] | Potency [10] | Potency [11]

O=C(O)c1c2ccccc2cc2ccccc12
active: Potency [1] 0.2 µM | Potency [10] 26.7 µM
34.2%: max response [8, 15]
inactive: Potency [4] | activity change, negative = inhibition [8] 8.27% | Potency [12] | Potency [9] | Potency [11]
24.6%: max response [8, 14]

N[C@H](C(=O)O)C1[C@H](C(=O)O)[C@H]1C(=O)O (some centres not stated)
-12.3%: max response [8, 14]
inactive: Potency [2] > 46 µM | Potency [3] > 46 µM | Potency [4] | Potency [5] | activity change, negative = inhibition [8] 1.13% | Potency [12] | Potency [9] | Potency [10] | Potency [11]
active: Potency [6] 7.94 µM
-12.9%: max response [8, 15]
